Among the data in PubChem BioAssay AID504604 (National Center for Advancing Translational Sciences (NCATS), 2011) are Potency values, retold here.

Values joined by “and” are separate entries in the source; they are usually repeats but may differ in a detail not shown here. Equal entries are not always repeated. Active and inactive are the calls of the source. Calls follow the shape of the dose curve; as a rule, active = well fitted inhibition curve with a large enough effect; inconclusive = small, poorly fitted or top-dose-only effect; inactive = flat fitted curve, though single readings scatter.

The test in a line: Quantitative high throughput screen to test activity of anti-malarial compounds in the Dd2 strain of Plasmodium Falciparum. Particulars: P. falciparum Dd2 in RBCs, SYBR Green growth, 72 h. From the text: NIH Molecular Libraries Probe Production Network [MLPCN] NIH Chemical Genomics Center [NCGC] MLPCN Grant: R21 NS059500 Assay Provider: David Fidock and Eric Ekland, Columbia University The goal of this screen is to measure the ability of a set of anti-malarial compounds to inhibit the Dd2 strain of P. falciparum. These compounds have been screened in a delayed death phenotype assay and have been identified as inhibitors of the delated death phenotype, by inhibiting the development of the apicoplast in the malarial parasite Plasmodium falciparum (described below) The biochemical processes that make this organelle essential for erythrocytic stage parasites are not well understood. However, antibiotics, such as azithromycin and tetracycline, which target the apicoplast translational machinery, have a potent antimalarial effect. […] We have developed a cell-based assay that measures parasite growth based on the expression of an integrated copy of a firefly luciferase reporter. To detect small molecules that cause this 'delayed death' phenotype, erythrocytes infected with the luciferase-expressing parasites were incubated with compounds for either one or two generations, corresponding to 48 and 96 hours, respectively. Compounds that inhibit parasite growth in the second generation, but not the first, should be enriched in antimalarials that target the apicoplast. Growth inhibition is detected by a decrease in luciferase activity
3 ul culture medium was dispensed into black clear-bottom plates (aurora) with multidrop Combi followed by a pin-transfer of […] compounds and positive control into assay plates. (Controls: 1 mM Artemisinin 1:2 dilution in duplicate Multi-Drop dispense of P. falciparum infected RBCs (0.3% parasitemia, 2.5% hematocrit final concentration) followed by 72 hr incubation (37C, 5% CO2). Multi-drop dispense 2 ul 10 X SYBR Green lysis buffer ([…] Tris-HCl, 10 mM EDTA, 0.16% saponin (w/v), 1.6% Triton-X (v/v), 10 x SYBR Green I supplied as 10,000 x final concentration by Invitrogen) into assay plates. Incubated at Room temperature, overnight in the dark and then read using Envision (Perkin Elmer) with fluorescence intensity at 485 nm excitation and 535 nm emission wavelengths.
With `Cc1noc(C)c1NC(=O)Nc1ccc2c(c1)C(=O)N([C@@H](C)CO)C[C@@H](C)[C@H](CN(C)S(=O)(=O)c1ccc(F)cc1)OCCCC[C@H](C)O2`, the Potency was 634 nM (active).
Turning to `C[C@@H]1CN([C@@H](C)CO)C(=O)c2cc(NC(=O)Nc3ccccc3)ccc2O[C@@H](C)CCCCO[C@H]1CN(C)S(=O)(=O)c1cccnc1`, the Potency is 4490 nM (active).
Take `C=CCOC(=O)N(C)C[C@H]1OCCCC[C@H](C)Oc2ccc(NC(=O)Nc3ccccc3)cc2C(=O)N([C@@H](C)CO[Si](C)(C)C(C)(C)C)C[C@H]1C`: the Potency was 565 nM (active).
Turning to `C[C@@H]1CN([C@@H](C)CO)C(=O)c2cc(NC(=O)Nc3ccccc3)ccc2O[C@@H](C)C/C=C\CO[C@H]1CN(C)S(=O)(=O)c1ccc(F)cc1`, the Potency is 1260 nM (active).
Then `C[C@@H]1CN([C@@H](C)CO)C(=O)c2cc(NC(=O)Nc3ccccc3)ccc2O[C@@H](C)C/C=C/CO[C@H]1CN(C)S(=O)(=O)c1ccc(F)cc1`, with 565 nM (active); and `C[C@@H]1CN(C)C(=O)c2cc(NC(=O)Nc3ccccc3)ccc2O[C@@H](C)CCCCO[C@@H]1CN(C)S(=O)(=O)c1ccc(F)cc1`, with 3570 nM (active); and `C[C@@H]1CN([C@@H](C)CO)C(=O)c2cc(NC(=O)Nc3ccccc3)ccc2O[C@@H](C)CCCCO[C@H]1CN(C)S(=O)(=O)c1ccccc1F`, with 2000 nM (active).
The value for `C[C@@H]1CN(CCO)C(=O)c2cc(NC(=O)Nc3ccccc3)ccc2O[C@@H](C)CCCCO[C@H]1CN(C)S(=O)(=O)c1ccc(F)cc1` was 2520 nM (active); that for `COCOC[C@H](C)N1C[C@@H](C)[C@H](CN(C)S(=O)(=O)c2ccc(F)cc2)OCCCC[C@H](C)Oc2ccc(NC(=O)Nc3ccccc3)cc2C1=O` was 28.3 nM (active); that for `COc1ccc(COC[C@H](C)N2C[C@@H](C)[C@H](CN(C)Cc3ccc(OC)cc3)OCCCC[C@H](C)Oc3ccc(NC(=O)Nc4ccccc4)cc3C2=O)cc1` was 798 nM (active).
As to `COCCOCOC[C@H](C)N1C[C@@H](C)[C@H](CN(C)S(=O)(=O)c2ccc(F)cc2)OCCCC[C@H](C)Oc2ccc(NC(=O)Nc3ccccc3)cc2C1=O`, the Potency is 35.7 nM (active).
The value for `CC(C)NC(=O)Nc1ccc2c(c1)C(=O)N([C@@H](C)CO)C[C@@H](C)[C@H](CN(C)S(=O)(=O)c1ccc(F)cc1)OCCCC[C@H](C)O2` was 1790 nM (active).
Then `C[C@@H]1CN([C@@H](C)COC(C)(C)C)C(=O)c2cc(NC(=O)Nc3ccccc3)ccc2O[C@@H](C)CCCCO[C@H]1CN(C)S(=O)(=O)c1ccc(F)cc1`, with 3.6 nM (active); and `C[C@@H]1CN([C@@H](C)CO[Si](C)(C)C(C)(C)C)C(=O)c2cc(NC(=O)Nc3ccccc3)ccc2O[C@@H](C)CCCCO[C@H]1CN(C)S(=O)(=O)c1ccc(F)cc1`, with 5 nM (active).
Consider `C[C@@H]1CN([C@@H](C)COC(=O)C(C)(C)C)C(=O)c2cc(NC(=O)Nc3ccccc3)ccc2O[C@@H](C)CCCCO[C@H]1CN(C)S(=O)(=O)c1ccc(F)cc1`, for which the Potency is 50.4 nM (active).
Then `C[C@@H]1CN([C@@H](C)CO)C(=O)c2cc(N)ccc2O[C@@H](C)CCCCO[C@H]1CN(C)S(=O)(=O)c1ccc(F)cc1`, with 711 nM (active).
Then `C[C@@H]1CN([C@@H](C)CO)C(=O)c2cc(Nc3nc4ccccc4o3)ccc2O[C@@H](C)CCCCO[C@H]1CN(C)S(=O)(=O)c1ccc(F)cc1`, with 2000 nM (active); and `C[C@@H]1CN([C@@H](C)CO)C(=O)c2cc(NC(=O)Nc3ccccc3)ccc2O[C@@H](C)CCCCO[C@H]1CN(C)C(=O)OC(C)(C)C`, with 2250 nM (active).
Then `CC(C)N1C[C@@H](C)[C@H](CN(C)S(=O)(=O)c2ccc(F)cc2)OCCCC[C@H](C)Oc2ccc(NC(=O)Nc3ccccc3)cc2C1=O`, with 56.5 nM (active); and `C[C@@H]1CN([C@@H](C)COC(=O)c2ccccc2)C(=O)c2cc(NC(=O)Nc3ccccc3)ccc2O[C@@H](C)CCCCO[C@H]1CN(C)S(=O)(=O)c1ccc(F)cc1`, with 179 nM (active).
Take `C[C@@H]1CN([C@@H](C)CO)C(=O)c2cc(NC(=O)Nc3ccccc3)ccc2O[C@@H](C)CCCCO[C@H]1CN(C)S(=O)(=O)c1ccc(C(F)(F)F)cc1`: the Potency is 1130 nM (active).
Turning to `C[C@@H]1CN(CCO[Si](C)(C)C(C)(C)C)C(=O)c2cc(NC(=O)Nc3ccccc3)ccc2O[C@@H](C)CCCCO[C@H]1CN(C)S(=O)(=O)c1ccc(F)cc1`, the Potency is 225 nM (active).
In the case of `C[C@@H]1CN([C@@H](C)CO)C(=O)c2cc(NC(=O)Nc3ccccc3)ccc2O[C@@H](C)CCCCO[C@H]1CN(C)S(=O)(=O)c1cccc(F)c1`, the Potency was 50.4 nM (active).
Then `C[C@@H]1CCCCO[C@@H](CN(C)Cc2ccc(F)cc2)[C@H](C)CN([C@@H](C)CO)C(=O)c2cc(NC(=O)Nc3ccccc3)ccc2O1`, with 6340 nM (active); and `C[C@@H]1CN([C@@H](C)CN=[N+]=[N-])C(=O)c2cc(NC(=O)Nc3ccccc3)ccc2O[C@@H](C)CCCCO[C@H]1CN(C)S(=O)(=O)c1ccc(F)cc1`, with 56.5 nM (active); and `C[C@@H]1CN([C@H](C)CO[Si](C)(C)C(C)(C)C)C(=O)c2cc(NC(=O)Nc3ccccc3)ccc2O[C@@H](C)CCCCO[C@H]1CN(C)S(=O)(=O)c1ccc(F)cc1`, with 565 nM (active).
For the molecule `C[C@@H]1CN([C@@H](C)CO)C(=O)c2cc(NC(=O)Nc3ccccc3)ccc2O[C@@H](C)CCCCO[C@H]1CN(C)Cc1ccc(C(F)(F)F)cc1`, the Potency was 1590 nM (active).
For `COc1ccc(COCCN2C[C@@H](C)[C@H](CN(C)S(=O)(=O)c3ccc(F)cc3)OCCCC[C@H](C)Oc3ccc(NC(=O)Nc4ccccc4)cc3C2=O)cc1`, the Potency is 252 nM (active).
Regarding `C=CCOC(=O)N(C)C[C@@H]1OCCCC[C@H](C)Oc2ccc(NC(=O)Nc3ccccc3)cc2C(=O)N([C@@H](C)CO)C[C@H]1C`, the Potency is 1260 nM (active).
The value for `Cc1noc(C)c1NC(=O)Nc1ccc2c(c1)C(=O)N(C(C)C)C[C@@H](C)[C@H](CN(C)S(=O)(=O)c1ccc(F)cc1)OCCCC[C@H](C)O2` was 179 nM (active) and 2.52 µM (active).
Take `C=CCOC(=O)N(C)C[C@@H]1OCCCC[C@H](C)Oc2ccc(NC(=O)Nc3ccccc3)cc2C(=O)N([C@H](C)COC(=O)c2ccccc2)C[C@H]1C`: the Potency is 896 nM (active).
The value for `C[C@@H]1CCCCO[C@H](CN(C)C(=O)Nc2ccc(F)cc2)[C@H](C)CN([C@@H](C)CO)C(=O)c2cc(NS(=O)(=O)c3ccccc3)ccc2O1` was 504 nM (active); that for `C[C@@H]1CN([C@@H](C)COC(=O)c2ccccc2)C(=O)c2cc(NC(=O)Nc3ccccc3)ccc2O[C@@H](C)CCCCO[C@H]1CN(C)C(=O)OC(C)(C)C` was 798 nM (active).
